Source: PubChem BioAssay
Peg3 imprint – qHTS Assay for Compounds that Induce Erasure of Genomic Imprints; Potency, µM (series often up to 60.7 µM), actives largely listed as activators; AID 1948, 2009; 0.02% of 110,000 active; mouse ES Peg3-LacZ reporter, beta-gal luminescence, 40 h
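Readout: BetaGlo luminescence (5 min, room temp) for LacZ from the normally silent maternal Peg3 allele in female Peg3LacZ-Neo ES cells. Cells 300/well, 40 h, 37C, 5% CO2. Data normalized per plate to negative controls.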
p53ts 32C tox – qHTS Screen for Compounds that Selectively Target Cancer Cells with p53 Mutations: Cytotoxicity of p53ts Cells at the Permissive Temperature; 0.93% of 130,000 active; Potency, µM (top dose mostly 46.1 µM), actives largely listed as cytotoxic; AID 924, 2007; H1299-p53A138V at 32C, ATP luminescence viability, 24 h; also: nearly all actives have a fitted effect of over 55% in size
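H1299-p53 A138V cells (temperature-sensitive p53) exposed 24 h to up to 46 uM compound at 32C, where p53 is wild-type in conformation. Viability read as ATP luminescence and normalised to DMSO and 100 uM tamoxifen. AC50 fitted with the Hill equation.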
IkB signaling – IkB Signaling; 0.04% of 110,000 active; ABC-DLBCL IkBa-CBG/CBR dual luciferase ratio, 4 h; response scale: scaled: untreated 0%, proteasome inhibitor 100%; Potency, µM (titrated, usually from 57.1 µM); active = well fitted curve in the direction sought with a large enough effect in the signal ratio, not every such curve was filed as active; inconclusive = small, poorly fitted or top-dose-only effect, or a change in a side signal; the % refers to the signal ratio;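 also: the direction sought is a rising ratio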
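Curves were fitted separately to fusion (green), unfused (red) and ratio luminescence, then classed by r2, magnitude and activity. Cells: OCI-Ly3, 4 h compound plus doxycycline at 37C; 10 uM MG-132 defined full response.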
p53ts 39C tox – qHTS Screen for Compounds that Selectively Target Cancer Cells with p53 Mutations: Cytotoxicity of p53ts Cells at the Nonpermissive Temperature. H1299-p53A138V viability at 39C, ATP luminescence, 24 h. Potency, µM (doses to about 46.1 µM), usual class: cytotoxic. 1.5% of 130,000 active. AID 902, 2007; also: nearly all actives have a fitted effect of over 55% in size
A number is an active result; . = inactive; ? = inconclusive; / = not tested or not shown; [ ] = dose if it differs, or a comment. The list is not random: actives were taken first. Their share in the collection is about 1.6%. Unless noted, calls follow the shape of the dose curve; as a rule, active = well fitted curve in the direction sought with a large enough effect; inconclusive = small, poorly fitted or top-dose-only effect, or another doubt; inactive = no such curve, though single readings can be large; an effect the other way counts as inactive or inconclusive.

SMILES | Peg3 imprint | p53ts 32C tox | IkB signaling | p53ts 39C tox
COc1ccc(-c2cc(C(=O)Oc3ccc(Br)cc3)c3ccccc3n2)cc1 | .[10.9 µM] | ? | . | 13µM
COc1ccccc1NC(=O)N1CCN(c2nnc(C)c3c(C)n(-c4ccc(Cl)cc4)nc23)CC1 | .[10.9 µM] | . | . | .
COCCn1c(-c2ccc(Cl)cc2)cnc1SCC(=O)NCc1cccs1 | . | ? | ? | 25µM
O=C(Nc1nc2ccccc2[nH]1)C1CCCO1 (stereo not drawn) | . | . | . | .
Cc1cc(C)cc(NC(=O)CSc2oc(-c3ccco3)nc2S(=O)(=O)c2ccc(Cl)cc2)c1 | .[10.9 µM] | 10µM | ? | 6.31µM
COc1ccc(N2CC(NC(=O)c3ccc(S(=O)(=O)N4CCOCC4)cc3)CC2=O)cc1OC (stereo not drawn) | .[10.9 µM] | . | . | .
Cc1ccc(NC(=O)c2ccc(NC(=O)N3CCSc4ncccc43)cc2)c(C)c1 | .[10.9 µM] | . | . | .
CCn1c(C(=O)NCc2ccccc2C)cc2oc3ccccc3c21 | .[10.9 µM] | ? | ? | ?
CC1=C(c2ccc(C)c(C)c2)S(=O)(=O)N=C1N1CCC(C(=O)NCCc2ccc(Cl)cc2)CC1 | .[10.9 µM] | ? | . | 12.6µM
O=C(COc1ccccc1Cl)Nc1ccc2c(c1)OCCO2 | . | ? | ? | ?
Cc1ccc(NC(=O)Cn2c(=O)n(Cc3ccccc3)c(=O)c3sc4ccccc4c32)cc1 | .[10.9 µM] | . | . | .
Cc1cccc(-c2c3c(=O)n(C)c(=O)n(C)c3c3cnc4ccccc4n23)c1 | .[10.9 µM] | . | . | .
COc1ccc(CNCCC(c2ccc3c(c2)OCO3)c2ccccc2OC)cc1 (stereo not drawn) | .[10.9 µM] | ? | ? | 15.8µM
Fc1ccc(-c2nnc(Cc3nnc(-c4ccc(F)cc4)o3)o2)cc1 | . | . | . | .
O=C(NC1CC1)c1cccc(Nc2ccc(-c3ccc4c(c3)OCCO4)nn2)c1 | / | 20µM | ? | 10µM
O=C(Nc1ccc(-c2nc3ccccc3[nH]2)cc1)C1CCCO1 (stereo not drawn) | . | 2.5µM | ? | 4µM
COc1ccc(OC)c(-c2cc(C(=O)NCCc3ccccc3)c3c(-c4ccc(C)cc4)[nH]nc3n2)c1 | .[10.9 µM] | . | . | .
COc1cc(C(=O)Nc2cc(-c3nc4cc(C)ccc4o3)ccc2C)cc(OC)c1OC | . | 13µM | ? | ?
COCCCNC(=O)c1ccc2c(c1)nc1n2CCCCC1 | .[10.9 µM] | ? | . | 10µM
CN(C)CCCCN1CCc2c(n(C)c3ccccc23)C1=O | .[10.9 µM] | .[9.22 µM] | .[11.4 µM] | .[9.22 µM]
CCCCCNCCCCC | . | .[1.84 µM] | . | .
NC[C@@H]1O[C@H](c2ccccc2)Cc2c1ccc(O)c2O | . | ? | . | ?
CCOC(=O)c1c(C)oc2ccc(N(C(C)=O)S(=O)(=O)c3c(C)cc(C)cc3C)cc12 | .[10.9 µM] | . | . | .
Oc1ccccc1-c1cc(-c2ccc3c(c2)OCCO3)n[nH]1 | . | 12.6µM | ? | ?
O=C(c1cccs1)N1CCC(Cc2ccccc2)CC1 | / | . | / | .
SMILES | Peg3 imprint | p53ts 32C tox | IkB signaling | p53ts 39C tox
Cc1cccc(NC(=O)c2cc3ccccc3o2)c1 | . | 13µM | ? | 10µM
CCOc1ccc(N(CC)C(=O)c2cc3c(s2)-c2ccc(Cl)cc2SC3)cc1 | .[10.9 µM] | . | . | 20µM
COc1ccc(OC)c(S(=O)(=O)Nc2cccc(-c3ccc(N4CCCCC4)nn3)c2)c1 | .[10.9 µM] | . | . | ?
Nc1nc(-c2ccc3c(c2)OCCO3)cs1 | . | ? | . | ?
COc1ccc(CNC(=O)c2ccc3c(c2)nc2n3CCCCC2)cc1 | .[10.9 µM] | . | ? | ?
Cc1ccc(C(=O)Nc2nnc(S(=O)(=O)N(C)Cc3ccc(Cl)cc3)s2)cc1 | .[10.9 µM] | . | ? | .
Cc1cc(Cl)ccc1NC(=O)c1cc2ccccn2n1 | .[10.9 µM] | 10µM | . | 5µM
Cc1cccc(-c2nc(Cn3c(SCc4cccc(C(F)(F)F)c4)nc4ccncc43)c(C)o2)c1 | .[10.9 µM] | . | . | 10µM
FC(F)(F)c1cc(-c2ccco2)nc(NCc2cccs2)n1 | . | ? | . | 20µM
CC(C)c1ccc(Cn2ccc3c4c(N)nc(NC5CC5)nc4ccc32)cc1 | . | ? | . | 32µM
CC(=O)N(C)C | . | / | / | /
CC(=O)Nc1ccc(NC(=O)c2nc(S(=O)(=O)Cc3ccc(F)cc3)ncc2Cl)cc1 | .[10.9 µM] | . | . | 10µM
COc1ccc(NC(=O)CSc2nncs2)cc1OC | . | . | . | .
COc1cccc(C(=O)COC(=O)C(C)N2C(=O)c3ccccc3C2=O)c1 (stereo not drawn) | . | . | . | .
O=C(CSc1nnc(NC(=O)NC2CCCCC2)s1)Nc1ccccc1F | .[10.9 µM] | 10µM | . | 10µM
CCN(CC)S(=O)(=O)c1ccc2c(c1)N(CC(=O)NCCCN1CCN(c3cc(C)ccc3C)CC1)C(=O)CO2 | .[10.9 µM] | . | ? | .
COc1ccc(NC(=O)C2CCCN(c3nnc(C)c4c(C)n(-c5ccccc5)nc34)C2)cc1Cl (stereo not drawn) | .[10.9 µM] | ? | ? | 10µM
COc1cc2nc(SCC(=O)Nc3ccccc3C)n3nc(CCn4c(C)nc5ccccc54)nc3c2cc1OC | .[10.9 µM] | . | . | .
CCOc1ccccc1NC(=O)c1ccc(NC(=O)c2ccco2)cc1 | / | . | / | .
CCC(=O)N1CCc2cc(CNC(=O)c3ccc(F)cc3)ccc21 | .[10.9 µM] | . | . | .
COc1ccc2noc3c2c1C(=O)c1ccccc1-3 | . | 12.6µM | ? | .
Cc1ccc2nc(-c3ccc(S(=O)(=O)N4CCOCC4)cc3)cn2c1 | . | . | . | .
COc1cccc(-c2cn3c(n2)sc2cc(C(=O)NCCc4ccccc4)ccc23)c1 | .[10.9 µM] | . | ? | .
C=C(C)Cn1c(SCC#N)nc2ccccc2c1=O | 1µM | . | . | .
OCc1cc(C(O)CNCCCCCCOCCCCc2ccccc2)ccc1O (stereo not drawn) | . | ? | / | 12.6µM
SMILES | Peg3 imprint | p53ts 32C tox | IkB signaling | p53ts 39C tox
O=C(COCc1cc(-c2ccc3c(c2)OCO3)on1)NCc1ccccc1Cl | / | . | / | /
CO[C@@H]1/C=C\O[C@]2(C)Oc3c(C)c(O)c4c(O)c(cc(O)c4c3C2=O)NC(=O)/C(C)=C\C=C/[C@H](C)[C@@H](O)[C@H](C)[C@H](O)C(C)[C@H](OC(C)=O)[C@@H]1C (stereo partly drawn) | .[10.9 µM] | / | / | /
Nc1ccc2oc(-c3ccccc3Br)nc2c1 | .[10.9 µM] | 13µM | . | 13µM
Cc1ccc(-c2noc(-c3ccc(N4CCC(C)CC4)c([N+](=O)[O-])c3)n2)cc1 | .[10.9 µM] | . | . | .
CN(C(=O)CSc1nc2ccccc2n1CC(=O)N(C)C1CCCCC1)c1ccccc1 | .[10.9 µM] | . | . | .
CCc1ccc2oc(-c3cc(N)cc(C)c3O)nc2c1 | . | ? | ? | ?
O=c1cc(-c2cccc(O)c2O)oc2ccccc12 | . | ? | .[11.4 µM] | 10µM
CNS(=O)(=O)c1ccc(NC(=O)c2cnn3c(C(F)F)cc(-c4ccccc4)nc23)cc1 | .[10.9 µM] | . | . | 13µM
Cc1noc(-c2ccc(-c3noc(-c4ccccc4)n3)cc2)n1 | .[10.9 µM] | . | . | .
COC(=O)c1ccccc1NC(=O)c1cc2c(s1)-c1ccccc1OC2 | .[10.9 µM] | . | ? | .
Nc1ncnc2c1nc(Sc1ccc(Cl)cc1)n2[C@@H]1O[C@H]2COP(=O)(O)O[C@@H]2[C@H]1O | / | . | . | .
